# Inconclusive results are not listed. Unmarked numbers belong to inactive results. The call rests on the fitted dose curve; in most records, active means well fitted activation curve with a large enough effect in the repeat runs; inconclusive means weak or mixed curves; inactive means flat fitted curve, though single readings scatter. Where a SMILES comes first, the peptide text is derived from it.
# Assay: A CellTox Green Cytotoxicity Assay to monitor cytotoxicity in HEK293 cells - 40 hour (AID 1224871); further: nearly all actives have a fitted effect of over 45% in size
# Conditions: CellTox Green fluorescence; series mostly up to 76.8 µM; cytotoxicity increase: at the top concentration
# Source text: National Center for Advancing Translational Sciences [NCATS]
# NIH Chemical Genomics Center [NCGC]
# U.S. Environmental Protection Agency [EPA]
# National Institutes of Environmental Health Sciences [NIEHS]
# National Toxicology Program [NTP]
# Cell-based models are critical for drug discovery. Determining the natural cytotoxic effects resulting from test compounds is an essential research activity. A CellTox Green Cytotoxicity Assay to monitor cytotoxicity in real time of continues cell culture during 40 hours of the compound treatment was used to screen Tox21 10K library compounds in Hek293 cells. CellTox Green Cytotoxicity Assay is a nonlytic, homogeneous, biofluorescent method to measure cytotoxicity in cell culture after experimental manipulation. The assay system uses a proprietary asymmetric cyanine dye that is excluded from viable cells but preferentially stains the dead cell's DNA. […] Viable cells produce no appreciable increases in fluorescence. Therefore, the fluorescence signal produced by the binding interaction with dead cell DNA is proportional to cytotoxicity.
# The mixture of Hek293 cell suspension and reagents were dispensed at 600cells/6 ul/well in 1536-well tissue culture treated black solid bottom plates using a Multidrop dispenser. After the assay plates were incubated at a 37 C/5% CO2 incubator for 5 hours, 23 nL of compounds dissolved in DMSO, positive and negative controls was transferred to the assay plate by a pintool work station. The plates were incubated at 37 C for 40 hours. The fluorescence intensity were measured at 0h, 8h, 16h, 24h, 32h and 40h time points using ViewLux plate reader during compound treatment.
# On the % scale 0 is the no-effect control and ±100 the full control effect.
row,SMILES,cytotoxicity increase
1,NCC1(Cc2noc(=O)[nH]2)CCCCC1,-3.98%
2,CCO,-13.7%
3,CC(C)COC(=O)c1ccccc1,20.1%
4,OC[C@@H](O)C(O)[C@@H](O)CO (stereo not given in full),-0.605%
5,O=C(O)[C@H](O)c1ccccc1,-37.4% [at 35.3 µM]
6,CCOc1ccccc1OCC1CNCCO1 (stereo not given),-6.27% [at 35.3 µM]
7,C=CC(=O)OCC1CCCO1 (stereo not given),-1.23%
8,Cc1ccc(C(C)NC(=O)[C@@H](NC(=O)OC(C)C)C(C)C)cc1 (stereo not given in full),-11.5%
9,NCCOCCN,-2.78%
10,CCCCCc1cccc(=O)o1,-19.4%
11,C=CCOC(=O)CCCCCC,1.37%
12,CCOC(=O)CC1(C)OCC(C)O1 (stereo not given),-13.7%
13,CC(=O)CC(=O)Nc1ccc(C)cc1C,-3.27%
14,CCC(C(=O)OCCN1CCOC(c2ccccc2)C1C)c1ccccc1 (stereo not given),-0.338% [at 35.3 µM]
15,CC(=O)C(C)O (stereo not given),-12%
16,CC(C)NCC(O)c1ccc2ccccc2c1 (stereo not given),13.3% [at 35.3 µM]
17,CC(=O)OC1CCCCC1C(C)(C)C (stereo not given),-22.5%
18,O=C(O)CNC(=O)CNC(=O)CNC(=O)CSC(=O)c1ccccc1,6.25% [at 35.3 µM]
19,CNCCS(=O)(=O)O,1.82%
20,CC(=O)N[C@@H](CO)C(=O)N[C@@H](CC(=O)O)C(=O)N[C@@H](CCCCN)C(=O)N1CCC[C@H]1C(=O)O (Ac-SDKP-OH),-5.63% [at 35.3 µM]

row,SMILES,cytotoxicity increase
1,Cc1ccnc(N)c1,-1.03%
2,CC(=O)O[C@H]1C[C@@H]2CC[C@@]1(C)C2(C)C,7.75%
3,CCn1cc(C(=O)O)c(=O)c2cnc(N3CCCC3)nc21,3.57% [at 6.97 µM]
4,COc1ccc(CCO)cc1,-13.7%
5,Nc1nnnn1-c1ccccc1,-4.21% [at 35.3 µM]
6,N#CCC(=O)NN,-0.389% [at 35.3 µM]
7,COc1cc(/C=C/C(N)=O)cc(OC)c1OC,0.661% [at 35.3 µM]
8,CC(=O)OC(C)=O,-14.4%
9,CC(C)[C@H]1CC[C@H](C)C[C@@H]1O,-0.402%
10,COS(=O)(=O)O,0.429%
11,CC(C)OC(=O)CCC(=O)OC(C)C,-9.31%
12,CC1CC(=O)CC(C)(C)C1 (stereo not given),0.268%
13,C=C(C)[C@@H]1CC=C(C)CC1,-13.1%
14,CCc1occc(=O)c1O,0.486%
15,CN(C)CC/C=C1/c2ccccc2COc2ccc(CC(=O)O)cc21,-1.8% [at 35.3 µM]
16,CCC[C@@H]1C[C@@H](C(=O)N[C@@H]([C@H]2O[C@H](SC)[C@H](O)[C@@H](O)[C@H]2O)[C@@H](C)O)N(C)C1,2.93% [at 35.3 µM]
17,CCOC(CN1CCN(CC(C)C(=O)c2ccccc2)CC1)c1ccccc1 (stereo not given),-2.53% [at 15.8 µM]
18,Cc1ccc2c(c1)C(=O)c1ccccc1C2=O,-4.22%
19,CC1=NN(c2ccc(S(=O)(=O)O)cc2)C(=O)C1,-1.42%
20,N[C@@H](Cc1ccc(O)cc1)C(=O)O,-0.009% [at 6.97 µM]

# From PubChem BioAssay (Tox21)
